According to PubChem BioAssay AID2535 (National Center for Advancing Translational Sciences (NCATS), 2010):
Calls of active or inactive are those of the source. The call rests on the fitted dose curve; in most records, active means well fitted curve in the direction sought with a large enough effect; inconclusive means small, poorly fitted or top-dose-only effect, or effect the other way, or another doubt; inactive means no such curve, though single readings can be large or run the other way.

What follows are molecules tested against Pyruvate kinase PKLR (Homo sapiens) (UniProt P30613) (assay: Secondary Concentration-Response Assay for Activators of Human Liver Pyruvate Kinase: for Probe SAR). Conditions: purified hPK-L, ATP production, Kinase-Glo luminescence; series mostly up to 58.3 µM.
Description: NIH Chemical Genomics Center [NCGC]
Matthew G. Vander Heiden, M.D., Ph.D. [Harvard Medical School, 77 Avenue Louis Pasteur, Boston, MA 02115]
Human pyruvate kinase liver (hPK-L) enzyme was supplied as a highly purified (>95% pure) preparation from Harvard Medical School and assayed for its ability to generate ATP from ADP using phosphoenolpyruvate (PEP) as a substrate. ATP generation was detected in a coupled reaction by luciferase-mediated luminescence, an ATP-dependent process. Pyruvate kinase substrates, PEP and ADP, were present in the assay at Km and approximately 10-fold below Km respectively. The enzyme was assayed at an intermediate level of activity to screen for both inhibitors and activators.
NCGC Assay Protocol Summary for L-isoform:
Three uL of substrate mix (at r.t.) in assay buffer (50 mM Imidazole pH7.2, 50 mM KCl, 7 mM MgCl2, 0.01% Tween 20, 0.05% BSA) was dispensed into white solid bottom 1,536 well microtiter plates so that the final concentrations of substrates in the assay were 0.1 mM ADP and 0.5 mM PEP. 23 nL of compound were delivered by a pin tool and 1 uL of enzyme mix (final concentration of 0.1 nM) in assay buffer (4 degree Celsius) was added. Plates were incubated at room temperature for 1 hour. Two uL of detection mix (Kinase-Glo, Promega; at 4 degree Celsius protected from light) was added and luminescence read by a ViewLux (Perkin Elmer) at 1 second exposure/plate. Data were normalized to the uninhibited (row 31). Additionally, a no enzyme and 5-fold enzyme control was dispensed in row 32, split equally between the two conditions.

Pyruvate kinase PKLR (Homo sapiens), sequence (P30613 whole entry, looked up): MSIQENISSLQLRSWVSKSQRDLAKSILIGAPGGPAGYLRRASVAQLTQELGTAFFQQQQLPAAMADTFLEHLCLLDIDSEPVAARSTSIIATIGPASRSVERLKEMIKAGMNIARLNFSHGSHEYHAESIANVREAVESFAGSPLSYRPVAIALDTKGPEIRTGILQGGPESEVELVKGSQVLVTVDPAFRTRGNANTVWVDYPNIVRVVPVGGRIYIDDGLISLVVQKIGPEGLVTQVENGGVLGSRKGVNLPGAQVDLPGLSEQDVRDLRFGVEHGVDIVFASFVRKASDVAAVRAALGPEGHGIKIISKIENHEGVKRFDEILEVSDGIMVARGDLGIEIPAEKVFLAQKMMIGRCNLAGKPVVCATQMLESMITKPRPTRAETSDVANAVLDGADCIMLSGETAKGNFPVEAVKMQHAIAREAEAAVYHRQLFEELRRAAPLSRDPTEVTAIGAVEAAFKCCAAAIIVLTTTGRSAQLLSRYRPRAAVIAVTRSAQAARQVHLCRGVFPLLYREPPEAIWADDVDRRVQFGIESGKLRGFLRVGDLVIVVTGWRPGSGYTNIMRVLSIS

outcome, inactive:
O=C1c2ccccc2C(=O)N1c1cccc2cnccc12
O=C1c2ccccc2C(=O)N1c1cnc2ccccc2c1
O=C1c2ccccc2C(=O)N1Cc1ccncc1
O=C1c2ccccc2C(=O)N1Cc1cccnc1
Cc1ccc(NS(=O)(=O)c2cc3c(cc2N2CCC2)NC(=O)CC3)cc1C
O=C1CCc2cc(S(=O)(=O)Nc3cccc(B(O)O)c3)ccc2N1
COc1ccccc1N1C(=O)c2ccccc2C1=O
COc1cccc(NS(=O)(=O)c2ccc3c(c2)CCC(=O)N3)c1
Cc1ccc2nc(-c3ccc(C)o3)c(Nc3ccccc3)n2c1
Cc1ccc(Nc2c(-c3ccsc3)nc3c(C)cccn23)cc1
Cc1ccc(-c2nc3cccc(C)n3c2Nc2ccc(F)cc2)o1
Cc1cc(NS(=O)(=O)c2ccc3c(c2)CCC(=O)N3)ccc1Cl
N#Cc1ccc(NS(=O)(=O)c2ccc3c(c2)CCC(=O)N3)cc1
O=C1c2ccccc2C(=O)N1c1ccccc1O
Cc1ccc(NS(=O)(=O)c2ccc3c(c2)n(C)c(=O)n3C)cc1C
Cc1ccc(NS(=O)(=O)c2cc3c(cc2Cl)CCC(=O)N3)cc1C
Cc1c(Cl)cccc1NS(=O)(=O)c1cc2c(cc1Cl)CCC(=O)N2
Cc1ccc2nc(-c3cccs3)c(Nc3ccccc3)n2c1
Cc1ccc(NS(=O)(=O)c2cc3c(cc2C)OCC(=O)N3)cc1C
Cc1ccc(Nc2c(-c3ccc(C)o3)nc3ccccn23)cc1
Cc1ccc(N(C)S(=O)(=O)c2ccc3c(c2)CCC(=O)N3)cc1C
Nc1cccc(S(=O)(=O)N2CCCN(S(=O)(=O)c3ccc4c(c3)OCCO4)CC2)c1
Fc1ccccc1-c1ccc(-c2nc3ccc(Cl)cn3c2Nc2ccc(Cl)cc2)o1
Cc1cc(NS(=O)(=O)c2ccc3c(c2)CCC(=O)N3)ccc1F
COc1ccc(OC2=NS(=O)(=O)c3ccccc32)cc1
O=C1c2ccccc2C(=O)N1c1cc(=O)c2ccccc2[nH]1
Cc1ccc(NS(=O)(=O)c2ccc(Cl)cc2)cc1C
Cc1ccc(NS(=O)(=O)c2cc3c(cc2Cl)NC(=O)C3)cc1C
COc1ccc(-c2nc3cccc(C)n3c2Nc2ccc(C)cc2)cc1
Cc1ccc(NS(=O)(=O)c2cc3c(cc2F)NC(=O)CC3)cc1Cl
Cc1ccc2nc(-c3ccc(C)o3)c(Nc3ccc(F)cc3)n2c1
Cc1ccc(NS(=O)(=O)c2ccc3c(c2)CC(=O)N3C)cc1C
Cc1ccc(NS(=O)(=O)c2ccc3c(c2)oc(=O)n3C)cc1C
Cc1ccc(NS(=O)(=O)c2cc3c(cc2N(C)C)CCC(=O)N3)cc1C
O=C1CCc2cc(S(=O)(=O)Nc3ccc(Cl)cc3)ccc2N1
Cc1ccc(NS(=O)(=O)c2ccc3c(c2)CCC(=O)N3)cc1
O=C1c2ccccc2C(=O)N1c1ccc(O)cc1
O=C1c2ccccc2C(=O)N1c1cccc(Cl)c1
Cc1cccc(OC2=NS(=O)(=O)c3ccccc32)c1
Cc1ccc(-c2nc3ccccn3c2Nc2ccccc2C)o1
